Laboratory results taken from the supplement of paper PMC7411054.

Assays:
Assay in all cases: phenotypically active (imaging signature differs from DMSO and reproducible) at any of 0.3-9 uM (binary (1 = active, 0 = inactive)); higher = active
Conditions in all cases: treatment time: 24 h
[1] = tested on: A549-ACTB-RAB5A
Outline: (§1)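 Fifteen reporter lines derived from A549, HepG2 and WPMY1 cells by gene editing, carrying BFP for segmentation plus GFP and RFP/FusionRed markers, were exposed to 0.3, 1, 3 or 9 µM for 24 h in four wells each and imaged live. Live-cell features from each well were normalised to solvent control wells. A well set counted as deviating when ≥3 of 4 wells lay beyond the 95th percentile of control Euclidean distances, and as reproducible when the median replicate Pearson correlation exceeded the 95th percentile of non-replicates. Phenotypic activity was assigned only when both criteria were met.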

[2] = tested on: A549-CANX-COX4
Outline: as §1

[3] = tested on: A549-GM130-SQSTM1
Outline: as §1

[4] = tested on: A549-TP53BP1-CLTA
Outline: as §1

[5] = tested on: A549-TUBA1B-RELA
Outline: as §1

[6] = tested on: HepG2-ACTB-RAB5A
Outline: as §1

[7] = tested on: HepG2-CANX-COX4
Outline: as §1

[8] = tested on: HepG2-GM130-SQSTM1
Outline: as §1

[9] = tested on: HepG2-TP53BP1-CLTA
Outline: as §1

[10] = tested on: HepG2-TUBA1B-RELA
Outline: as §1

[11] = tested on: WPMY1-ACTB-RAB5A
Outline: as §1

[12] = tested on: WPMY1-CANX-COX4
Outline: as §1

[13] = tested on: WPMY1-GM130-SQSTM1
Outline: as §1

[14] = tested on: WPMY1-TP53BP1-CLTA
Outline: as §1

[15] = tested on: WPMY1-TUBA1B-RELA
Outline: as §1

Measured: phenotypically active

CCCCCCCCCCCCCCCC(=O)C(F)(F)F
inactive: [1] 0 | [2] 0 | [3] 0 | [4] 0 | [5] 0 | [6] 0 | [7] 0 | [8] 0 | [9] 0 | [10] 0 | [11] 0 | [12] 0 | [13] 0 | [14] 0 | [15] 0

C[C@H](NC(=O)CCc1nc2ccccc2c(=O)[nH]1)c1ccccc1
inactive: [1] 0 | [2] 0 | [3] 0 | [4] 0 | [5] 0 | [6] 0 | [7] 0 | [8] 0 | [9] 0 | [10] 0 | [11] 0 | [12] 0 | [13] 0 | [14] 0 | [15] 0

CC(=O)N[C@@H]1[C@@H](O[C@H](C)C(=O)O)[C@H](O)[C@@H](CO)O[C@@H]1O [Muramic acid, N-acetyl]
inactive: [1] 0 | [2] 0 | [3] 0 | [4] 0 | [5] 0 | [6] 0 | [7] 0 | [8] 0 | [9] 0 | [10] 0 | [11] 0 | [12] 0 | [13] 0 | [14] 0 | [15] 0

COc1ccccc1OCC(O)COC(N)=O (stereo not given) [methocarbamol]
inactive: [1] 0 | [2] 0 | [3] 0 | [4] 0 | [5] 0 | [6] 0 | [7] 0 | [8] 0 | [9] 0 | [10] 0 | [11] 0 | [12] 0 | [13] 0 | [14] 0 | [15] 0

CNC(=O)COC(=O)N1CCC(CCc2ccc(Cl)cc2)CC1
inactive: [1] 0 | [2] 0 | [3] 0 | [4] 0 | [5] 0 | [6] 0 | [7] 0 | [8] 0 | [9] 0 | [10] 0 | [11] 0 | [12] 0 | [13] 0 | [14] 0 | [15] 0

CCc1cccc2c3c([nH]c12)C(CC)(CC(=O)O)OCC3 (stereo not given) [etodolac]
inactive: [1] 0 | [2] 0 | [3] 0 | [4] 0 | [5] 0 | [6] 0 | [7] 0 | [8] 0 | [9] 0 | [10] 0 | [11] 0 | [12] 0 | [13] 0 | [14] 0 | [15] 0

O=c1[nH]cnc2c1ncn2[C@H]1CC[C@@H](CO)O1 [Didanosine]
inactive: [1] 0 | [2] 0 | [3] 0 | [4] 0 | [5] 0 | [6] 0 | [7] 0 | [8] 0 | [9] 0 | [10] 0 | [11] 0 | [12] 0 | [13] 0 | [14] 0 | [15] 0

CC(C[N+](C)(C)C)OC(N)=O (stereo not given) [bethanechol]
inactive: [1] 0 | [2] 0 | [3] 0 | [4] 0 | [5] 0 | [6] 0 | [7] 0 | [8] 0 | [9] 0 | [10] 0 | [11] 0 | [12] 0 | [13] 0 | [14] 0 | [15] 0

Cc1c(OCC(F)(F)F)ccnc1CS(=O)c1nc2ccccc2[nH]1 (stereo not given) [lansoprazole]
inactive: [1] 0 | [2] 0 | [3] 0 | [4] 0 | [5] 0 | [6] 0 | [7] 0 | [8] 0 | [9] 0 | [10] 0 | [11] 0 | [12] 0 | [13] 0 | [14] 0 | [15] 0

C[N+](C)(C)CC[N+]1(C)Cc2c(Cl)c(Cl)c(Cl)c(Cl)c2C1 [Chlorisondamine diiodide]
inactive: [1] 0 | [2] 0 | [3] 0 | [4] 0 | [5] 0 | [6] 0 | [7] 0 | [8] 0 | [9] 0 | [10] 0 | [11] 0 | [12] 0 | [13] 0 | [14] 0 | [15] 0

COCc1nc2c([nH]1)c(=O)n(C)c(=O)n2CC(C)C
inactive: [1] 0 | [2] 0 | [3] 0 | [4] 0 | [5] 0 | [6] 0 | [7] 0 | [8] 0 | [9] 0 | [10] 0 | [11] 0 | [12] 0 | [13] 0 | [14] 0 | [15] 0

CC1=Nc2ccc(Cl)cc2S(=O)(=O)N1 [diazoxide]
inactive: [1] 0 | [2] 0 | [3] 0 | [4] 0 | [5] 0 | [6] 0 | [7] 0 | [8] 0 | [9] 0 | [10] 0 | [11] 0 | [12] 0 | [13] 0 | [14] 0 | [15] 0
